Screens (PubChem)
TEAD-YAP block – TEAD-YAP interaction inhibition. HEK-TIYL cells, TEAD-Gal4/YAP UAS-luciferase luminescence. inhibition, % at 9.12 µM. hit rate 1.4% among 640,000. AID 1259422; in the data active = inhibition above about 32%;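 also: 0% = median of test compound wells and 100% = reference inhibitor wells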
GPR151 ag – human GPR151 activation; Q8TDV0; PathHunter beta-arrestin GPR151 cells, luminescence; activation, % at 11.2 µM; hit rate 1% among 650,000; in the data active = activation above about 4.9%;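 also: 0% = median of compound wells and 100% = cells with positive control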
MITF primary – inhibitors of human MITF. AID 1259374. O75030. hit rate 0.91% among 650,000. inhibition, % at 2.6 µM. AlphaScreen MITF homodimerization, bead proximity signal; in the data active = inhibition above about 50%;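 also: 0% = vehicle wells with protein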
Target sequence (O75030 whole entry, looked up): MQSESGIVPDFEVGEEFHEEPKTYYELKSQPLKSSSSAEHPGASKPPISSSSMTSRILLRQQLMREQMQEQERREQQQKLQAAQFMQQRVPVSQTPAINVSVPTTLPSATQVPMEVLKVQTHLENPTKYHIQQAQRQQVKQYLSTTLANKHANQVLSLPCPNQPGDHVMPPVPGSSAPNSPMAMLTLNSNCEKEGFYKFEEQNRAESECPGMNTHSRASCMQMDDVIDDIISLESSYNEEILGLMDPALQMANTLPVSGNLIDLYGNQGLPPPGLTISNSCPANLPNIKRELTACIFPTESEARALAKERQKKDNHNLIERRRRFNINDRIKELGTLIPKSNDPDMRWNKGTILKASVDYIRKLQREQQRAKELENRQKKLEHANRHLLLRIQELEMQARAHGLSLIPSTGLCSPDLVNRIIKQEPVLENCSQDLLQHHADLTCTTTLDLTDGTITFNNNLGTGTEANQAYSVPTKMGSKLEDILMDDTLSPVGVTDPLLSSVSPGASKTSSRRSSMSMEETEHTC
FBW7 activator – human FBW7 E3 ligase activation, primary screen; Q969H0; AlphaScreen FBW7–phospho-cyclin E peptide binding, activator screen; normalized activity (activation), % at 26.1 µM; hit rate 0.13% among 650,000; AID 1259310; in the data active = normalized activity above about 1.9%;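 also: purified mutant Fbw7 with reduced substrate affinity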
MITF inh conf – human MITF inhibition, confirmation. shares compounds with MITF primary. AlphaScreen MITF homodimerization, biotin/His-MITF beads. inhibition, % at 2.6 µM. hit rate 16% among 4,700;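 active = inhibition above a cutoff derived from the DMSO control wells, cut at about 28% in these data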;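 also: 0% = MITF dimer wells with DMSO only; inhibitors lower the bead chemiluminescence by keeping MITF from dimerizing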
AS interf DR – optically interferes with AlphaScreen signal in dose response. shares compounds with MITF primary. hit rate 6% among 480. AID 1259373. IC50, µM. AlphaScreen optical interference counterscreen, cell-free; call rule not given here
AlphaScreen intf2 – optically interferes with AlphaScreen signal. shares compounds with MITF primary. LysRS AlphaScreen counterscreen, signal interference, triplicate. inhibition, % at 2.6 µM. hit rate 7.6% among 4,700. AID 1259376;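 active = inhibition above a cutoff derived from the DMSO control wells, cut at about 30% in these data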
The depositor's hits bear a star; x = no result given. Sampled rows, rich in hits. Any-hit rate of the full collection: about 3.5%.

SMILES	TEAD-YAP block	GPR151 ag	MITF primary	FBW7 activator	MITF inh conf	AlphaScreen intf2	others
COc1ccccc1C(=O)Nc1ccccc1-c1nnn(CC(N)=O)n1	-2.0	1.6	92.8*	-0.3	13.3	12.0
CCOc1cc(C2C(C(=O)OC)=CN(Cc3ccc(OC)c(OC)c3)C=C2C(=O)OC)cc([N+](=O)[O-])c1O	-13.8	-0.8	3.0	0.4	x	x
O=C(NC1CCN(Cc2ccccc2)CC1)c1ccc2nc(-c3cccs3)sc2c1	-1.1	1.4	52.2*	-0.1	59.5*	1.0	AS interf DR=>6.38
COc1ccc2c(C)cc(N3CCCN(C)CC3)nc2c1	8.3	1.1	62.0*	-0.1	-1.7	-2.6
CC(=O)c1ccc(NC(=O)c2noc3c2CCc2ccccc2-3)cc1	-14.9	-0.5	-3.2	-0.1	x	x
Cc1ccc(C(=O)Nc2c3c(nn2-c2ccccc2C)CSC3)cc1	1.8	0.7	71.1*	0.0	11.1	16.1
O=C(c1cccnc1)N1CCN(Cc2ccc(F)cc2)CC1	3.0	1.4	78.8*	0.1	7.4	3.6
O=C(Cc1cn(-c2ccc(NCCN3CCOCC3)nn2)c2ccccc12)NCCCN1CCCC1=O	-3.5	0.8	58.8*	0.1	5.4	2.1
Cc1ccsc1CN1CCN(Cc2ccc3c(c2)OCO3)CC1	0.3	0.3	55.7*	-0.1	2.1	5.4
O=C(O)CON=C1C2CC3CC(C2)CC1C3	4.6	0.7	-0.5	-0.1	x	x
O=C(OCCC1Oc2cccnc2NC1=O)c1ccco1 (centres undefined)	-5.9	-1.1	-1.2	0.0	x	x
Oc1ccc(Cn2cnc3ccccc32)c2cccnc12	51.4*	-0.1	95.2*	-2.0	96.1*	100.6*
NNc1nc(NN)nc(Nc2cccc3ccccc23)n1	2.7	-1.4	51.5*	-0.2	53.6*	63.4*
O=C(NCCCn1ccnc1)C(=O)NCC1OCCN1S(=O)(=O)c1ccccc1 (centres undefined)	-1.5	0.0	49.2	-0.1	x	x
Cc1ccc(-c2ncn(-c3ccc(Nc4cc(-n5cnc(Nc6ccccc6)n5)c(F)cn4)cc3)n2)cn1	-4.2	-0.7	90.7*	0.2	52.0*	-10.4	AS interf DR=>6.48
CCOc1cccc2cc(C(=O)Nc3cccc(C)n3)oc12	-7.6	0.9	-13.2	0.0	x	x
O=C(O)CCCCC1SCC2NC(=O)NC21 (centres undefined)	-1.8	-0.7	122.2*	-0.4	124.4*	100.6*
O=C1c2cccnc2C(=O)N1c1ccc(Oc2ccccc2)cc1	-28.6	0.5	20.9	-0.1	x	x
COc1ncc(-c2cnc3ccc(NC4CCOCC4)nn23)c(OC)n1	-17.2	0.6	68.5*	0.1	11.7	25.9
CCOC(=O)CCCCC(=O)c1[nH]c(=O)[nH]c1C	-3.5	-1.5	115.4*	-0.6	118.5*	98.6*
O=c1c(O[C@@H]2O[C@H](CO)[C@H](O)[C@H](O)[C@H]2O)c(-c2ccc(O)c(O)c2)oc2cc(O)cc(O)c12	-7.2	-0.3	-9.3	-0.2	x	x
CN(c1cccc(NS(=O)(=O)c2ccc3ccccc3c2)c1)S(C)(=O)=O	5.1	-0.4	-0.3	-0.1	x	x
CCOC(=O)C1=C(O)/C(=C/c2ccc(N(C)C)cc2)SC1=Nc1ccccc1	-7.0	-0.7	9.3	0.4	x	x
COc1ccc(CCN(CCC(=O)O)CCC(=O)O)cc1OC	1.3	-1.4	57.6*	-0.2	-13.1	-2.5
COc1ccc(OC)c(CN2CCN(C(=O)c3ccncc3)CC2)c1	0.5	-0.5	74.0*	0.1	-11.1	1.0
SMILES	TEAD-YAP block	GPR151 ag	MITF primary	FBW7 activator	MITF inh conf	AlphaScreen intf2	others
COCCn1c(SCC#N)nnc1-c1ccc(O)cc1	6.4	-0.3	9.4	0.3	x	x
Cc1cc(C)c(C(=O)NCC2Cc3cccc(-c4cccnc4)c3O2)[nH]1 (centres undefined)	-0.8	-1.5	-10.3	0.0	x	x
O=C(NNc1ncnc(NNC(=O)c2ccncc2)c1[N+](=O)[O-])c1ccncc1	2.9	-8.4	64.9*	-1.2	66.2*	100.3*
COc1ccc(OC)c(CN2CCN(C/C=C/c3ccccc3)CC2)c1	5.1	3.4	80.5*	0.0	4.1	17.9
O=C(Nc1ccc(-c2nc3cc(NC(=O)c4ccco4)ccc3o2)cc1)c1ccco1	-23.5	0.6	9.8	0.2	x	x
Cc1cc(C)n2nc(N)nc2n1	3.0	0.4	8.1	0.0	x	x
CCSc1nc2c(c(=O)[nH]1)C(c1ccc(O)c(OC)c1)C1=C(CCCC1=O)N2 (centres undefined)	0.6	-1.1	60.5*	0.2	0.0	7.9
O=C(c1ccco1)N1CCN(c2nc(N3CCOCC3)nc(-n3ccnc3)n2)CC1	-9.3	1.3	5.0	-0.1	x	x
